About 10,000 (2.8%) of roughly 360,000 compounds were called active. Inconclusive results (about 4%) are left out. Shown is part of a subset that was picked to be rich in actives. Unmarked numbers belong to inactive results. Calls follow the shape of the dose curve; as a rule, active = well fitted inhibition curve with a large enough effect; inconclusive = small, poorly fitted or top-dose-only effect; inactive = flat fitted curve, though single readings scatter.
The compounds below were run against Serine/threonine-protein kinase PLK1 (Homo sapiens) (UniProt P53350) (assay: qHTS for Inhibitors of PLK1-PDB (polo-like kinase 1 - polo-box domain): Primary Screen). Details: Plk1 PBD binding of FITC phosphopeptide, fluorescence polarization.
Sequence of Serine/threonine-protein kinase PLK1 (Homo sapiens) (P53350 whole entry, looked up, the tested form may be a part): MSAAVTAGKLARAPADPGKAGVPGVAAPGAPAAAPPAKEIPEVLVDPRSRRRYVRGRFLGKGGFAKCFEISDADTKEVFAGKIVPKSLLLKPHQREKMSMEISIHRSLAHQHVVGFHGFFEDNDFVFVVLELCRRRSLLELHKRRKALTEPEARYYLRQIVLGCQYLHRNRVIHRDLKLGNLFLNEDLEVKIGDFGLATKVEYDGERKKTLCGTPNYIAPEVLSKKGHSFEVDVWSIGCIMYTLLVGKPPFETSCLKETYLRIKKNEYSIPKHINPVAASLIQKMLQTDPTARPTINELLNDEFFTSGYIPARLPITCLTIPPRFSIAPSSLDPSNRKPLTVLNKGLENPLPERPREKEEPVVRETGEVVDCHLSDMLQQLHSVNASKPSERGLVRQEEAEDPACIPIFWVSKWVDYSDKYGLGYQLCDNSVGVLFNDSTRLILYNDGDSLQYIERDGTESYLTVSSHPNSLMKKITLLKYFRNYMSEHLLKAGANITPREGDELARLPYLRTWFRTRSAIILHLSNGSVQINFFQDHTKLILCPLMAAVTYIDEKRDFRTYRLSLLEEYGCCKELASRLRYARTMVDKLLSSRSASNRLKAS
In the case of `CC[C@@H]1CC2=C(C(=O)OC(C)(C)O2)[C@@H](CC)O1`, the max response, negative = inhibition is reported as 0.545%.
`Cc1cccc(-c2cnc(C(O)c3ccc4ccccc4c3)[nH]2)c1` (stereo unspecified) showed a max response, negative = inhibition of -0.198%.
In the case of `O=C(c1cc(S(=O)(=O)N2CCOCC2)ccc1Cl)N1CCOCC1`, the max response, negative = inhibition is reported as -9.46%.
With `O=C(c1cccc(F)c1)N1CCN(c2ccc([N+](=O)[O-])c(N3CCCCC3)c2)CC1` the max response, negative = inhibition was -8.34%.
`CC(=O)Nc1cc(-c2ccccc2F)cn2c(-c3cccc(C(F)(F)F)c3)cnc12` gave a max response, negative = inhibition of -1.88%.
Compound `O=C1NC[C@@H](CCCCN2CCN(CCc3ccc(O)cc3)C(=O)C2=O)N(CC2CCCCC2)C1=O` has a max response, negative = inhibition of -8.33%.
`Cc1ccc(S(=O)(=O)N2CC3C(=O)C[C@@H](c4ccccc4Cl)N(S(=O)(=O)c4ccc(C)cc4)C3CC2c2ccccc2)cc1` (stereo partly specified) gave a max response, negative = inhibition of 1.78%.
Work on `Cc1cc(C)nc(N(C#N)CC(=O)Nc2ccccc2)n1` yielded a max response, negative = inhibition of -10.2%.
Work on `COc1ccc(NC(=O)C2Cc3c(-c4cccc(NC(C)=O)c4)ccnc3O2)cc1OC` (stereo unspecified) yielded a max response, negative = inhibition of -15.4%.
In the case of `CN1CCN(CCCCOc2ccccc2-c2ccccc2)CC1`, the max response, negative = inhibition is reported as -11.3%.
Work on `O=C(Cn1nnc(N2CCCCC2)n1)c1ccc(Cl)c(Cl)c1` yielded a max response, negative = inhibition of -14.1%.
`COc1ccc(/C=N/N=C2/C(=O)Nc3ccccc32)cc1O` was tested, and the Potency was 23.8 µM (active).
`Cc1nc2ccc(NC(=S)N3CCC(C)CC3)cc2nc1C` was tested, and the max response, negative = inhibition was 0.665%.
Work on `O=C(CSc1nnc(-c2ccco2)n1-c1ccccc1)NCCc1ccccc1` yielded a max response, negative = inhibition of -10.6%.
Compound `Cc1ccc(C(=O)NC(=S)Nc2ccc(N3CCOCC3)cc2)cc1` has a max response, negative = inhibition of -12.8%.
In the case of `CC1(C(=O)NS(=O)(=O)c2ccccc2)CCN1C(=O)Cc1ccc(-c2ccccc2)cc1` (stereo unspecified), the max response, negative = inhibition is reported as -4.54%.
`Cc1oc(-c2cccc(Cl)c2)[n+]([O-])c1C` was tested, and the Potency was 29.9 µM (active).
Work on `COc1cccc(-c2cc(NC(C)=O)c3ncc(-c4cccc(C(C)=O)c4)n3c2)c1` yielded a max response, negative = inhibition of -19.9%.
With `Nc1[nH]c(=S)nc2nc(-c3ccccc3)c(-c3ccccc3)nc12` the Potency was 21.2 µM (active).
For `O=C(Nc1ccccc1[N+](=O)[O-])C1C(c2ccccc2)=C1c1ccccc1`, the max response, negative = inhibition was 0.94%.
Work on `Cc1cc(C(=O)CC#N)c(C)n1CC(F)(F)F` yielded a max response, negative = inhibition of -1.11%.
`O=[N+]([O-])c1cc(Cl)cc(/C=N/NC(=S)Nc2cc(S(=O)(=O)N3CCOCC3)ccc2Cl)c1O` was tested, and the Potency was 10.6 µM (active).
`COc1cc(C(O)c2nc(-c3cccc(C(=O)O)c3)cs2)ccc1F` (stereo unspecified) showed a max response, negative = inhibition of 2.95%.
Compound `COc1ccc(C(=O)N2CCC(C(=O)Nc3cccc(C)c3)CC2)cc1OC` has a max response, negative = inhibition of -1.21%.
`Cc1ccc(S(=O)(=O)CC(=O)Nc2sc(C)c(C)c2C(N)=O)cc1` gave a max response, negative = inhibition of -9.45%.
With `COc1cc(/C=C/C(=O)Nc2ccc(OC)c(S(=O)(=O)N3CCOCC3)c2)ccc1OCC#N` the max response, negative = inhibition was -0.928%.
Compound `CSC1=NN(c2ccccc2)CN(c2ccccc2)N1C` has a max response, negative = inhibition of 3.5%.
For `COc1ccc(OCc2n[nH]c(=S)n2N)cc1`, the Potency was 3.77 µM (active).
In the case of `O=C(CSc1ccccc1)Nc1cccc(S(=O)(=O)N2CCCCC2)c1`, the max response, negative = inhibition is reported as 3.72%.
`OC(c1cc(Cl)cc(Cl)c1)c1ncc(-c2ccccc2C(F)(F)F)[nH]1` (stereo unspecified) was tested, and the max response, negative = inhibition was 4.04%.
With `O=C(NC(=S)Nc1ccc(S(=O)(=O)N2CCOCC2)cc1)c1ccccc1[N+](=O)[O-]` the Potency was 33.6 µM (active).
`O=C1CCC(=O)N1CCC(=O)N(C(=O)NC1CCCCC1)C1CCCCC1` showed a max response, negative = inhibition of -3.92%.
Compound `Cc1cccc(NC(=S)N2CCC(c3nc4ccccc4s3)CC2)c1` has a max response, negative = inhibition of -1.09%.
`CC(O)(c1cccc(F)c1)c1nc(-c2ccc3c(c2)OCO3)cs1` (stereo unspecified) gave a max response, negative = inhibition of -0.065%.
`COc1cccc(-c2nc(CS(=O)(=O)CC(=O)NCCc3ccc(OC)c(OC)c3)c(C)o2)c1` was tested, and the Potency was 18.9 µM (active).
Compound `CCOC(=O)[C@]12CCCC=C1N(Cc1ccc(Cl)cc1Cl)C(=O)[C@H](CC(=O)N1CCCCC1)C2` has a max response, negative = inhibition of -4.73%.
`Cc1cc2cc3n(c2nn1)N=C(Cl)CC3` gave a max response, negative = inhibition of -3.02%.
Work on `COCCCN1C(=O)C(CC(=O)NCc2cccs2)CC(C(=O)N2CCOCC2)=C1C` (stereo unspecified) yielded a max response, negative = inhibition of -4.29%.
Compound `CN(CCc1ccccc1)c1ccc([N+](=O)[O-])cn1` has a max response, negative = inhibition of -3.04%.
Compound `Cc1ccc([C@H]2C[C@H](O)[C@@H](n3cc(COC(=O)c4ccccc4)nn3)CN2CC2CCCCC2)cc1` has a max response, negative = inhibition of 7.82%.
For `O=C(O)c1ccccc1CSc1nc2ccccc2s1`, the Potency was 8.44 µM (active).
In the case of `CCn1c(=S)[nH]c2cc(S(=O)(=O)N3CCOCC3)ccc21`, the Potency is reported as 29.9 µM (active).
`CCN(C(=O)Nc1cccc2ccccc12)c1ccccc1` gave a max response, negative = inhibition of -4%.
`O=C(NNS(=O)(=O)Cc1ccccc1)c1ccc([N+](=O)[O-])cc1` showed a max response, negative = inhibition of -14.2%.
`CCOc1ccc(C(=O)COC(=O)c2ccc(-n3cnnn3)cc2)cc1` was tested, and the max response, negative = inhibition was 2.47%.
In the case of `CC(=O)N1Cc2cc(C(=O)NCc3cccc(F)c3)nc(-c3cccc(C4=CCCC4)c3)c2[C@H]1CCO`, the max response, negative = inhibition is reported as -3.4%.
For `COc1ccccc1-c1cc2nc(NCc3cccc(Cl)c3)ccn2n1`, the max response, negative = inhibition was -9.83%.
With `COc1ccc([C@H]2N[C@]3(CCCN(Cc4ccco4)C3=O)[C@H]3C(=O)N(C)C(=O)[C@@H]23)cc1` the max response, negative = inhibition was -10.5%.
Compound `CCOc1ccc(N(CC)S(=O)(=O)c2cccc3nsnc23)cc1` has a max response, negative = inhibition of -8.88%.
Work on `CCNC(=O)C1(C)CCCN(C(=O)c2c(C)noc2C)C1` (stereo unspecified) yielded a max response, negative = inhibition of -0.543%.
`O=c1[nH]c2ccccc2n1C1CCN(CCOc2ccccc2)CC1` showed a max response, negative = inhibition of 0.342%.
For `O=C(Cc1ccc(-c2ccccc2)cc1)NC(c1ccccc1)c1ccccc1`, the Potency was 21.2 µM (active).
For `Cc1cc(NC(=O)Nc2ccccc2[N+](=O)[O-])no1`, the Potency was 10.6 µM (active).
For `O=C(Cc1ccc2c(c1)CCCC2)Nc1ccccc1Cl`, the Potency was 16.8 µM (active).
Compound `CC1C(=O)N(Cc2cn(Cc3ccco3)nn2)CCS(=O)(=O)N1Cc1ccc(-c2cccc(CO)c2)cc1` (stereo unspecified) has a max response, negative = inhibition of -3.83%.
`COc1ccc(-c2csc(Nc3cccc(C)n3)n2)cc1OC` showed a max response, negative = inhibition of 8.19%.
With `c1ccc(-n2nc3ccccc3n2)cc1` the Potency was 29.9 µM (active).
For `CCCNC(=O)c1cc(C2CCCCN2S(=O)(=O)c2cn(C)cn2)on1` (stereo unspecified), the max response, negative = inhibition was -4.21%.
Work on `CC(C)OC(=O)c1cc(NC(=O)C2C3CCC(O3)C2C(=O)O)cc(C(=O)OC(C)C)c1` (stereo unspecified) yielded a max response, negative = inhibition of -3.95%.
Work on `Cc1ccc(CN(C)C[C@@H]2OCc3cnnn3CCCC(=O)N([C@@H](C)CO)C[C@H]2C)cc1` yielded a max response, negative = inhibition of -4.71%.
Work on `CC(OC(=O)c1cccnc1Cl)C(=O)NC1CCCCC1` (stereo unspecified) yielded a max response, negative = inhibition of 1.67%.
Compound `O=C(CCNS(=O)(=O)c1ccccc1C(F)(F)F)NCc1ccc2c(c1)OCO2` has a max response, negative = inhibition of -4%.
`S=c1ccc2ccccc2[nH]1` was tested, and the Potency was 10.6 µM (active).
For `CCOC(=O)C1=CC[C@@H](c2ccncc2)N(S(=O)(=O)c2ccc(C)cc2)C1`, the max response, negative = inhibition was -3.59%.
`Cc1noc(C)c1NC(=O)N(C)C[C@@H]1Oc2cc(Br)ccc2S(=O)(=O)N([C@@H](C)CO)C[C@H]1C` showed a max response, negative = inhibition of 2.61%.
With `COC(=O)c1cc(N2CCNCC2)nc2ccccc12` the Potency was 23.8 µM (active).
With `CCc1nc2c(OCC(N)=O)cccn2c1N(C)C(=O)c1ccc(OC)cc1` the max response, negative = inhibition was -13.5%.
In the case of `CCc1cccc(C)c1NC(=O)COC(=O)CNC(=O)c1cccs1`, the max response, negative = inhibition is reported as -0.37%.
For `CCN(CC)S(=O)(=O)c1ccc(N(C)Cc2ccc(C(F)(F)F)cc2)nc1`, the Potency was 29.9 µM (active).
`CCOC(=O)c1cccc(NC(=O)CCc2nnc3ccc(N4CCOCC4)nn23)c1` showed a max response, negative = inhibition of 2.15%.
In the case of `C[C@H]1CN([C@@H](C)CO)C(=O)c2cc(-c3cccc(F)c3)cnc2O[C@@H]1CN(C)S(C)(=O)=O`, the max response, negative = inhibition is reported as -9.21%.
Compound `COc1ccc(NS(=O)(=O)c2ccc(NC(=S)NC(=O)CC(C)C)cc2)cc1` has a max response, negative = inhibition of -14.2%.
`CN(C)CCn1c(=S)[nH]c2ccc(Cl)cc2c1=O` showed a max response, negative = inhibition of -5.51%.
`COCCCNC(=O)CN1CCN(Cc2ccccc2Cl)C1=O` gave a max response, negative = inhibition of -7.04%.
`O=C1Nc2ccccc2-n2nnnc2C1N1CCN(c2cccc(C(F)(F)F)n2)CC1` (stereo unspecified) gave a max response, negative = inhibition of -6.8%.
In the case of `COc1cc(OC)c(C(=O)N2CCCC2)cc1OC`, the max response, negative = inhibition is reported as -4.54%.
Work on `COc1cccc(C(O)c2nc(-c3ccc(C)c(C)c3)cs2)c1` (stereo unspecified) yielded a max response, negative = inhibition of -8.07%.
In the case of `CCC(C)NC(=O)CCCc1ccccc1` (stereo unspecified), the max response, negative = inhibition is reported as -5.23%.
`CCCNC(=O)C1CC(=O)N(c2ccc(OCc3ccccc3)cc2)C1` (stereo unspecified) was tested, and the max response, negative = inhibition was 3.86%.
In the case of `O=C1CSC(=S)N1/N=C/c1ccc(O)c([N+](=O)[O-])c1`, the Potency is reported as 23.8 µM (active).
For `COc1ccc(NC(=O)CCCOc2ccc(C(C)=O)cc2)cc1S(=O)(=O)N1CCCCC1`, the max response, negative = inhibition was 2.7%.
Work on `CCOC1=C2[C@@H](CN(S(=O)(=O)c3ccc(C)cc3)[C@H]2c2ccccc2F)[C@H]2C(=O)N(Cc3ccccc3)C(=O)[C@H]2C1` yielded a max response, negative = inhibition of -14.5%.
Compound `O=C(CN1CCOCC1)Nc1cccc([N+](=O)[O-])c1` has a max response, negative = inhibition of -23.6%.
Compound `CCOC(=O)CNC(=O)c1nn(-c2cccc(OC)c2)c(=O)c2ccccc12` has a max response, negative = inhibition of -5.49%.
With `OC(c1ccccc1)(c1ccccc1)C1CCN(CCCOc2ccccc2)CC1` the max response, negative = inhibition was 0.305%.
With `CC1=CC(=C(C#N)c2nc3ccccc3s2)C=C(C)N1c1ccc(F)cc1F` the Potency was 21.2 µM (active).
`COc1cc(C=C(OC(C)=O)c2ccc3c(c2)OCO3)cc(OC)c1OC` gave a max response, negative = inhibition of -7.84%.
With `CC(C)CNC(=O)C1(C)CCCN1C(=O)CSc1ccccc1` (stereo unspecified) the max response, negative = inhibition was -9.29%.
With `CC(C)OCCCNC(=O)CN1C(=O)/C(=C/c2ccccc2F)Oc2ccccc21` the Potency was 26.7 µM (active).
In the case of `O=C(NCc1ccc(F)cc1)c1cc(C2CCCCN2C(=O)c2ccccn2)on1` (stereo unspecified), the max response, negative = inhibition is reported as -4.01%.
`O=C(C(=O)N1CCN(c2ccccc2)CC1)c1ccc2c(c1)OCO2` showed a max response, negative = inhibition of -10.2%.
% is scaled to controls: 0 for no effect and ±100 for the full control effect; potency is read from the fitted curve at half-maximal effect.
Also: nearly all actives have a fitted effect of over 65% in size.
For max response, negative = inhibition in this document: series mostly up to about 57 µM.
